# Test results: PubChem BioAssay (EPA / NIEHS)
# Activity calls are given as the source filed them. How the source made its calls: active means hit-call score of the fitted dose curve at least 0.9, where 1 is the maximum; inconclusive means response in the unintended direction; inactive means score below 0.9.
# Test system: DIO3 (gene 1735)
# Experiment: CCTE_GLTED_hDIO3: CCTE's human Deiodinase 3 (DIO3) Inhibition Assay, Great Lakes Toxicology and Ecology Division (GLTED) Lab (AID 2284055);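 on AC50: potency is for inhibition seen as loss of released iodide signal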
# Experimental: CCTE_GLTED_hDIO3 is a cell-free, single-readout assay designed to test the inhibitory activity of chemicals toward human iodothyronine Deiodinase type 3 (DIO3) enzyme. Enzyme is incubated in presence of test chemical for 3 hours during which uninhibited enzyme liberates free iodide from substrate. Free iodide is measured in a second step using the Sandell-Kolthoff method.CCTE_GLTED_hDIO3 is the assay component measured from the CCTE_GLTED_hDIO3 assay. It is designed to make measurements of enzyme activity, a form of enzyme reporter, as detected with absorbance signals by spectrophotometry.Data from the assay component CCTE_GLTED_hDIO3 was analyzed into 1 assay endpoint. This assay endpoint, CCTE_GLTED_hDIO3, was analyzed in the positive analysis fitting direction relative to DMSO as the negative control and baseline of activity. Using a type of enzyme reporter, loss-of-signal activity can be used to understand changes in the enzymatic activity as they relate to the gene DIO3. Furthermore, this assay endpoint can be referred to as a primary readout, because the performed assay has only produced 1 assay endpoint. To generalize the intended target to other relatable targets, this assay endpoint is annotated to the 'deiodinase' intended target family, where the subfamily is 'deiodinase Type 3'.
# […] assay, developed at Great Lakes Toxicology and Ecology Division (GLTED) within the EPA's Center for Computational Toxicology and Exposure (CCTE), is designed to test the chemicals' ability to inhibit DIO3. Assay uses human deiodinase type 3 (DIO3) enzyme produced with adenovirus expression system. Assay is based on iodide release measured by the Sandell-Kolthoff method and is run in 96-well plate format with assay plates run in triplicate (n=3). The method used for the deiodinase assay was largely based on Renko et al. (2012, 2015). These works describe the utilization of the SK reaction to measure deiodinase-liberated iodide in a 96-well-plate format. The SK reaction is based on the reduction of the yellow-colored cerium IV to the non-colored cerium III by arsenic, with the rate of this reaction increased in the presence of iodide in a concentration-dependent manner (Sandell and Kolthoff, 1937). Iodinated test chemicals can interfere as competitive inhibitors, or if the stock chemical has contaminating free-iodide present. Other chemicals, e.g.: nitrite, iron, and thiocyanate can interfere with the Sandell-Kolthoff reaction (see Sandell and Kolthoff, 1937).
SMILES,AC50,outcome
CCC(=C(c1ccc(O)cc1)c1ccc(OCCN(C)C)cc1)c1ccccc1,58.4 µM (active),–
CC1=C(/C=C/C(C)=C/C=C/C(C)=C/C(=O)O)C(C)(C)CCC1,34.7 µM (active),–
CC(=O)NC1(c2cccc(F)c2)CCN(CC[C@@]2(c3ccc(Cl)c(Cl)c3)CN(c3ccccc3)C(=O)CO2)CC1,–,inactive
CCCCCCCCCCCCCC[N+](C)(C)C,7.85 µM (active),–
CN1CCN(c2ccccc2/C=C2\SCCN(c3ccc(Cl)c(Cl)c3)C2=O)CC1,–,inactive
c1ccc2cc3c(ccc4ccccc43)cc2c1,65.8 µM (active),–
Cc1oc(-c2ccccc2)nc1CCOc1ccc(C[C@H](Nc2ccccc2C(=O)c2ccccc2)C(=O)O)cc1,67.5 µM (active),–
CCCCCCCCCCCCc1ccccc1S(=O)(=O)O,40 µM (active),–
CC(C)(C)c1ccc(O)c(C(C)(C)C)c1,96.5 µM (active),–
ClC1=C(Cl)C(Cl)(Cl)C(Cl)=C1Cl,3.14 µM (active),–
CCCCCCCCCCCCN1CCCC1=O,87.8 µM (active),–
NC(=O)N(O)[C@@H]1C=C[C@H](Oc2cccc(Oc3ccc(F)cc3)c2)C1,30.5 µM (active),–
